Bioassay records as filed in PubChem BioAssay.
Most compounds without a hit are left out; they make up all but 0.75% or so of the library.
BioA inh: M. tuberculosis BioA enzyme inhibitors, primary screen, biochemical, plate reader, single point, HTS | inhibition, % at 9.99 µM | 360,000 tested, 0.096% active | 7,8-diaminopelargonic acid synthase BioA (Mycobacterium tuberculosis) | AID 602481, 2012 | purified M. tuberculosis BioA enzyme; in the data active means inhibition above about 40%
Y pestis TopoI: Yersinia pestis topoisomerase I inhibitors, primary screen, biochemical, cleavage product accumulation, plate reader, single point. Y. pestis Topo-I cleavage product accumulation. 360,000 tested, 0.064% active. activity, % at 10 µM. AID 504884, 2011. DNA topoisomerase I (Yersinia pestis CO92); in the data active means activity above about 50%, passing the limit was not always enough
TcdB GH inh: TcdB glycohydrolase inhibitors, primary screen, biochemical, single point, plate reader; AID 652162, 2013; Toxin B (Clostridioides difficile), P18177; inhibition, % at 9.99 µM; 350,000 tested, 0.24% active; TcdB glycohydrolase enzymatic assay; in the data active means inhibition above about 10%
ugtP null kill: growth inhibition of ugtP-null S. aureus, primary screen, RN4220 ugtP deletion, OD600. 16 h. growth inhibition, % (no concentration beside the values). 330,000 tested, 0.54% active. AID 1259309, 2017; in the data active means growth inhibition above about 68%;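 further: plate controls were untreated wells for no effect and antibiotic for full effect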
RN4220 kill: growth inhibition of S. aureus RN4220, primary screen, OD600; 16 h; inhibition, % (test concentration not listed); 330,000 tested, 0.33% active; AID 1259311, 2017; in the data active means inhibition above about 85%;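 further: plate controls were untreated cells for no effect and reference antibiotic for full effect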
Mtb hypoxia inh: PubChem AID 1159583 | M. tuberculosis hypoxia-regulated fluorescent reporter, fluorescence | fluorescence inhibition, % (test concentration not listed) | 300,000 tested, 0.1% active; in the data active means fluorescence inhibition mostly above about 23%, no sharp cut-off; inactive means mostly below about 17%
An asterisk follows results filed as active; nt = not tested or not shown.

SMILES	BioA inh	Y pestis TopoI	TcdB GH inh	ugtP null kill	RN4220 kill	Mtb hypoxia inh
NC(=O)N/N=C/c1cn(CC(=O)Nc2ccc(F)cc2)c2ccccc12	0.3	-10.9	1.0	nt	nt	nt
Cc1cc(C)cc(C(=O)NC(=S)Nc2ccc(Cc3ccncc3)cc2)c1	1.8	9.9	1.3	86.7*	1.7	5.2
COc1cc(NC(=O)COC(=O)CNC(=O)c2ccc(C)s2)cc(OC)c1	nt	6.7	-1.2	-3.5	4.3	5.7
CCCCn1c(=O)c(C(=O)Nc2cnccn2)c(O)c2ccccc21	nt	-1.3	nt	83.1*	67.7	2.4
CCN(CC)S(=O)(=O)c1ccc(NN=Cc2cc(OC)c(OC)cc2OC)nc1	nt	nt	nt	-2.9	6.2	-0.8
O=C(NC1CCN(Cc2ccccc2)CC1)c1ccc2c(c1)OCCCO2	nt	70.2*	-1.2	5.3	2.3	2.7
O=C(OCc1ccccc1)N1CCC2CC1c1cc(Cl)ccc12 (centres undefined)	-0.3	-6.9	0.4	nt	nt	nt
Cc1ccc(N(C(=O)c2ccccc2Cl)C2=NC(C)CS2)c(C)c1 (centres undefined)	nt	32.7	0.7	88.4*	2.0	8.6
COC(=O)C1=C(c2ccccc2)CC2CCC1N2C(=O)NCc1ccc(F)cc1 (centres undefined)	nt	nt	nt	-0.7	5.1	2.0
COc1ccc(C)cc1NC(=O)C(OC(=O)c1cnccn1)c1ccccc1 (centres undefined)	3.8	6.7	-1.0	3.9	3.7	9.6
CCOC(=O)c1cnc(-c2ccccc2)nc1Oc1ccc(OC)cc1	nt	6.7	1.1	3.1	1.2	10.7
O=Cc1ccc(Oc2cc(-c3ccccc3)nc(-c3ccccc3)n2)cc1	-1.1	-0.2	nt	100.5*	69.1	2.3
COC(=O)c1cccc2c1-c1ccccc1C2=NO	nt	nt	nt	20.6	-0.8	nt
Cc1nc(N)nc(N)c1/C=C/C(C)(C)c1ccc(Cl)cc1	nt	11.9	0.6	99.7*	99.0*	nt
O=C(Nc1ccc(-c2nc3ccccc3[nH]2)cc1)c1ccc2c(c1)OCO2	-1.1	11.5	1.2	-9.4	3.4	1.2
COCC#Cc1ccc2c(c1)O[C@H](CN(C)C(=O)CC1CC1)[C@@H](C)CN([C@H](C)CO)S2(=O)=O	-1.1	nt	12.0*	nt	nt	nt
COC(CC(O)CC(=O)C(C)OCc1ccccc1)OC (centres undefined)	nt	nt	nt	5.1	-1.0	9.5
N=c1c2c(-c3ccccc3)c(-c3ccccc3)n(Cc3ccccc3)c2ncn1CCO	12.9	13.5	nt	90.7*	-3.0	1.3
CC(C)(C)[C@]1(O)CCN2CC3c4ccccc4CCc4cccc(c43)C2C1 (some centres undefined)	nt	nt	nt	-9.1	6.4	-13.1
CC(C)(C)OC(=O)NCCCCCc1nnc(SCc2ccccc2)o1	1.0	56.9*	0.9	0.9	3.5	13.0
O=C(NCc1ccc2c(c1)OCO2)c1ccc(Br)cc1	-1.0	16.0	-0.1	2.5	-0.1	nt
CN(C)CCCN(C(=O)COc1ccc(Cl)cc1)c1nc2cc3c(cc2s1)OCCO3	0.0	-13.9	0.2	90.8*	-0.8	6.4
Cc1c(CCC(=O)O)c(=O)oc2c(C)c3occ(-c4ccc(Cl)cc4)c3cc12	14.9	14.0	0.6	100.7*	96.4*	18.4
COc1ccc(-c2nnc(SCC(=O)c3ccc(C)o3)o2)cc1	1.4	-4.3	2.3	-12.1	8.2	6.4
Nc1cc(=O)[nH]c(SCC(=O)Nc2ccccc2Sc2ccc(Cl)cc2)n1	nt	2.3	10.2*	9.9	6.4	8.8
SMILES	BioA inh	Y pestis TopoI	TcdB GH inh	ugtP null kill	RN4220 kill	Mtb hypoxia inh
COc1ccc(-c2nnc(NC(=O)c3ccc(S(=O)(=O)N(C)CC4CCCO4)cc3)o2)c(OC)c1 (centres undefined)	-0.5	11.9	0.0	100.5*	-6.9	-0.6
CCC[C@@H]1C[C@@H](C(=O)N[C@H]([C@@H](C)O)[C@H]2O[C@H](SC)[C@H](O)[C@@H](O)C2O)N(C)C1 (some centres undefined)	-0.7	-4.0	1.6	nt	nt	nt
COc1ccc(C=NNC(=S)Nc2ccccc2)cc1COc1cccc(C)c1C	nt	nt	nt	-3.1	-2.4	1.3
CC(=O)OC1CC[C@@]2(C)C(=CCC3C4CCC(C(C)=O)[C@@]4(C)CCC32)C1 (some centres undefined)	nt	nt	nt	22.2	1.1	7.7
Cc1cc(C)n(-c2nc(-c3cccc(Cl)c3)cs2)n1	-1.2	23.0	nt	88.4*	-0.1	nt
Fc1ccc(COc2ccc(Br)cc2CNCc2ccncc2)cc1	nt	35.3	nt	-6.8	-0.9	-0.1
CCOc1ccc(C=NNC(=O)c2ccc(Cn3cc([N+](=O)[O-])cn3)o2)cc1	nt	nt	nt	-3.2	4.2	nt
CC1NC(=O)C(CCC(N)=O)NC(=O)c2cc([N+](=O)[O-])cc(I)c2NCCC(C(N)=O)NC1=O (centres undefined)	nt	nt	nt	4.2	3.6	8.2
C/C(=N\NC(=O)CSc1nnc(C)s1)c1ccc(O)cc1	nt	-2.3	-13.7	nt	nt	nt
COc1cccc(Cn2c(=O)ccc3ccccc32)c1	nt	-3.9	1.5	6.6	6.2	17.6
COC(=O)CSc1nc(SCc2ccc(C)cc2)nc2c1CCCC2	-1.1	58.2*	nt	39.5	9.6	3.8
C=CCn1c(COc2ccc(CC)cc2)nnc1SCC(O)=C(C#N)c1nc2ccccc2[nH]1	nt	nt	nt	7.8	1.1	nt
CCCS(=O)(=O)NC(=O)C1(C)CCN(C(=O)c2ccco2)C1 (centres undefined)	-2.2	-10.2	11.5*	nt	nt	nt
CC(=NNC(=O)c1cc(C)nc2ccccc12)c1cccc(Cl)c1	nt	nt	nt	5.3	-2.1	4.6
Cc1ccc(C(=O)Nc2ccc(Cl)cc2C(=O)c2ccccc2)cc1	-1.4	-0.3	nt	91.8*	-4.4	15.1
Cc1cccc(NC(=O)c2nc[nH]c2C(=O)NC(Cc2ccccc2)C(=O)OCc2ccccc2)c1 (centres undefined)	nt	nt	nt	4.7	-7.3	3.7
Oc1cc(Cl)ccc1Oc1ccc(Cl)cc1Cl	1.7	9.1	-0.6	100.1*	100.0*	nt
CCOC(=O)C1=C(C)N=c2sc(=Cc3ccc(OC(C)=O)c(OCC)c3)c(=O)n2C1/C=C/c1ccccc1 (centres undefined)	nt	nt	nt	-3.3	3.3	0.8
CCOC(=O)C=Cc1ccc2c(c1)S(=O)(=O)N(Cc1ccc(OC)cc1)C2CC(=O)OCC (centres undefined)	nt	nt	nt	11.9	8.5	21.0
CCOc1cc(CNCc2ccncc2)cc(Br)c1OCc1ccc(F)cc1	-0.9	34.0	nt	93.6*	12.1	14.2
O=C(NN=Cc1cc(Br)c(O)c(Br)c1)c1ccccc1NS(=O)(=O)c1cccs1	1.2	-3.0	13.5*	13.5	32.4	7.9
Cc1cccc(C(=O)NC(=S)NNC(=O)c2ccc(Cl)cc2)c1	nt	-1.0	nt	84.0	84.5*	-4.4
Nc1ccc2ccccc2c1N=Nc1ccccc1	-2.2	-24.0	1.8	94.8*	8.0	19.9
O=C(Nc1ccc(Cl)cc1)c1nc[nH]c1C(=O)NCCN(CCNC(=O)c1[nH]cnc1C(=O)Nc1ccc(Cl)cc1)CCNC(=O)c1[nH]cnc1C(=O)Nc1ccc(Cl)cc1	-1.6	63.9*	nt	nt	nt	nt
O=C(COC(=O)c1ccc(F)cc1F)c1ccc[nH]1	-0.3	5.6	10.3*	-1.1	2.1	10.0
CC(C)(C)c1cc(C(=O)NN=Cc2ccc(O)cc2)n(-c2ccccc2)n1	nt	nt	nt	10.1	5.9	-1.7
Cc1ccc(OCC(=O)Nc2ccc(Cl)cc2C(=O)c2ccccc2)cc1	-1.0	11.4	nt	9.5	2.7	9.1
